Unmarked numbers belong to inactive results. The rule behind the calls is not given here.
molecular target: Pantothenate synthetase (Mycobacterium tuberculosis (strain ATCC 25618 / H37Rv)) (UniProt P9WIL5); test: Recombinant Mtb pantothenate synthetase (PanC) inhibitors, coupled enzyme, confirmatory (AID 375); conditions: coupled enzyme assay; at 10 µM, hits give high values;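 note: 0% = full reaction with vehicle and 100% = no enzyme background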
Sequence (P9WIL5 whole entry, looked up): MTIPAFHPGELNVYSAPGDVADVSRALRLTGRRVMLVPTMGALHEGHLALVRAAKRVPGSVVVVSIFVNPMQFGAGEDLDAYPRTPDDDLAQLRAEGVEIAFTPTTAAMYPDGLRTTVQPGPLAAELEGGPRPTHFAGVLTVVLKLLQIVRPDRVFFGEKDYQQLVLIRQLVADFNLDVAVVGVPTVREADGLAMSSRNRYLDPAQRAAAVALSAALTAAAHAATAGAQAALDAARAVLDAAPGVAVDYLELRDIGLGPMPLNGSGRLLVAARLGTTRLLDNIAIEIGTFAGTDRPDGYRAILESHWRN

Row | Structure (SMILES) | inhibition [%]
1 | O=C(NCCO)c1scc2c1OCCO2 | 4
2 | CS(=O)(=O)NCC(c1cccnc1)N1CCN(c2ccc(F)cc2)CC1 (stereo not given) | 1
3 | CCOc1ccccc1-c1nc(-c2ccc(C)nc2OC)no1 | 3
4 | Cc1ccc(-c2nnn(CC(=O)N(CC3CCCO3)C(C(=O)NC(C)(C)C)c3ccc(F)cc3)n2)o1 (stereo not given) | 6
5 | c1ccc2c(Cn3ccnc3)c[nH]c2c1 | 0
6 | CCn1c(SCC(=O)c2ccc(OC)cc2)nnc1C(C)NC(=O)c1ccc(OC)cc1 (stereo not given) | 3
7 | COc1ccc2nc(NC(=O)c3ccoc3C)sc2c1 | 0
8 | COc1cc(S(=O)(=O)N2CCOCC2)ccc1NC(=O)COC(=O)c1ccccn1 | 0
9 | Nc1cc(-c2ccccc2)ccc1O | 1
10 | CC(C)(Oc1ccc(Cl)cc1)C(=O)NC1CCSC1=O (stereo not given) | 0
11 | COc1ccc(C(C)=O)c(OC(=O)c2ccc(OC)c(OC)c2)c1 | 0
12 | CCOC(=O)c1ccc(NC(=O)CCNc2c(N3CCCC3)c(=O)c2=O)cc1 | 0
13 | C(=C\c1ccccc1)/CN1CCN(Cc2ccc3c(c2)OCCO3)CC1 | 1
14 | O=C(O)c1cc(O)c2c(c1)C(=O)c1cccc(O)c1C2=O | 9
15 | COC(=O)c1ccc(CSc2nc3c(cnn3-c3ccc(F)cc3)c(=O)[nH]2)o1 | 4
16 | O=S(=O)(Nc1ccccn1)c1ccc(Oc2ccccc2)cc1 | 1
17 | Cc1cc(C)n(CCCNC(=O)c2ccc3c(c2)NC(=O)CS3)n1 | 0
18 | CCOC(=O)Nc1c(C(=O)OC)[nH]c2cccc(OC)c12 | 0
19 | O=C(CSc1n[nH]c(=O)[nH]c1=O)c1ccccc1 | 0
20 | O=C1CCC(=O)N1OCCCCOc1ccccc1 | 2

Row | Structure (SMILES) | inhibition [%]
21 | CC1Cc2nc(SCC(=O)N3CCCc4ccccc43)n(C)c(=O)c2S1 (stereo not given) | 1
22 | COCc1nnc(NC(=O)c2ccc(S(=O)(=O)N(C)c3ccccc3)cc2)o1 | 0
23 | Cc1ccc(N=Cc2ccc[nH]2)c(O)c1 | 0
24 | O=C(NCCCN1CCOCC1)c1cc(-c2ccc(O)cc2)on1 | 0
25 | COC(=O)c1c(NC(=O)CCc2ccc(C)o2)sc(C)c1C | 1
26 | CCOC(=O)c1c(NC(=O)CSc2nc3c(c(=O)n(C)c(=O)n3C)n2C(C)C)sc(C)c1C | 10
27 | CCCC(=O)Nc1cnc(NC(=O)c2cccc(F)c2)cc1C | 0
28 | COC(=O)c1ccccc1S(=O)(=O)N(CCCO)Cc1cc2c(C)ccc(C)c2[nH]c1=O | 2
29 | O=C(NCC1CCCO1)C1c2ccccc2C(=O)N1C1CCCCCC1 (stereo not given) | 0
30 | O=C(Cc1nn[nH]n1)NCCC1=CCCCC1 | 4
31 | CCOC(=O)CC(NS(=O)(=O)c1ccc(NC(C)=O)cc1)c1ccc(OCC)cc1 (stereo not given) | 5
32 | CC(C)(C)Nc1nc(NC(C)(C)C)nc(-n2ccnc2)n1 | 0
33 | c1ccc(CCc2nc(-c3cccnc3)no2)cc1 | 0
34 | COc1cccc(OC)c1C(=O)N1CCN(S(=O)(=O)c2ccc(C)cc2)CC1 | 1
35 | O=C(NCC1COc2ccccc2O1)c1ccccc1 (stereo not given) | 2
36 | CN(C)c1ccc(C=Nc2ccc(N(C)C)cc2)cc1 | 0
37 | COc1cc(SC)ccc1C(=O)Nc1ccccc1C#N | 0
38 | O=C(Cc1cccs1)Nc1ccccc1C(=O)O | 4
39 | CCOC(=O)c1oc2cccc(OC(C)=O)c2c1C | 4
40 | COc1ccccc1-c1nnc(SCC(=O)N2CC(C)CC(C)C2)o1 (stereo not given) | 4

From PubChem BioAssay
